VP16 counter: VP16 counterscreen qHTS for inhibitors of ROR gamma transcriptional activity. Drosophila S2 Gal4-VP16 UAS-luciferase, luminescence, 20 h. Potency, µM (titrated, usually from 53.6 µM), hits mostly inhibitors. hit rate 3.5% among 310,000;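 further: Gal4-VP16 expression switched on by copper sulfate through the metallothionein promoter; nearly all actives have a fitted effect of over 50% in size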
ELG1 repair inh: qHTS screen for small molecules that inhibit ELG1-dependent DNA repair in human embryonic kidney (HEK293T) cells expressing luciferase-tagged ELG1; HEK293T ELG1-luciferase reporter, luminescence, 16 h; DNA damage induced by 5-fluorouridine; hit rate 2.3% among 330,000; Potency, µM (top dose mostly 46.1 µM), hits mostly inhibitors; further: nearly all actives have a fitted effect of over 55% in size
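Cells (2,000 per well) received 5-fluorouridine plus test compound or DMSO and were incubated 16 hr at 37 °C, 5% CO2. Luciferase activity was read by luminescence 30 min after ONE-Glo addition; signal suppression marked inhibition of damage-induced ELG1 function.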
RORgamma inh: qHTS for inhibitors of ROR gamma transcriptional activity. Drosophila S2 Gal4-RORgamma UAS-luciferase reporter, 20 h. hit rate 5.4% among 310,000. Nuclear receptor ROR-gamma (Mus musculus), P51450. Potency, µM (doses to about 53.6 µM), most hits filed as inhibitors. AID 2551, 2010; further: nearly all actives have a fitted effect of over 60% in size
Target sequence (P51450 whole entry, looked up, the tested form may be a part): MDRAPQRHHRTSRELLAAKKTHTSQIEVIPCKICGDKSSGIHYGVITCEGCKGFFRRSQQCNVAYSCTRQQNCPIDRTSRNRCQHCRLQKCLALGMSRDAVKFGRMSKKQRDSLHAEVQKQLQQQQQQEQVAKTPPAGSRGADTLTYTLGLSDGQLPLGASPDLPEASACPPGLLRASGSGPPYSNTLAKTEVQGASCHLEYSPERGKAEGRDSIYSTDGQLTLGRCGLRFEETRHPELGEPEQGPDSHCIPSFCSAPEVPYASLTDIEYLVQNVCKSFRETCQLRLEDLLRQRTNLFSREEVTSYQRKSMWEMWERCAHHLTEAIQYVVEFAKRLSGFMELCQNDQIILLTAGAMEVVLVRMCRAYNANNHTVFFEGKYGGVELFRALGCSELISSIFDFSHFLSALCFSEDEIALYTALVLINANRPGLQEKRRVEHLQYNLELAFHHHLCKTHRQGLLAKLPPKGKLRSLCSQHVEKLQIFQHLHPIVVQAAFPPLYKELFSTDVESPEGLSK
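Compounds are pin-transferred onto Drosophila Schneider cells expressing a copper-inducible Gal4–ROR gamma transactivation domain fusion. After 1 hr, copper sulfate is added to 700 uM final; luciferase is read 20 hr later.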
TSHR antag: Antagonists of the Thyroid Stimulating Hormone Receptor: HTS campaign | activity change, negative = inhibition, % at 11.5 µM | hit rate 0.2% among 330,000 | TSHR-expressing cells, TSH-stimulated cAMP HTRF, 2 h; stronger effect = lower value | AID 504810, 2011;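 active means activity change below a set negative limit, meaning inhibition stronger than a set level, cut at about -70% in these data; inconclusive means activity change between two set negative limits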
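Competitive HTRF cAMP read-out (cryptate anti-cAMP antibody, cAMP-d2; 30 min, room temperature) in freshly harvested TSHR cells. Compounds added before TSH at EC80 (4nM final), followed by 2 hours' incubation at 37 deg C.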
FBPA coupling cs: qHTS Assay for Inhibitors of Fructose-1,6-bisphosphate Aldolase from Giardia Lamblia: Coupling assay counterscreen. hit rate 0.67% among 290,000. coupling enzyme system counterscreen, AmpLite Red fluorescence. activity change, negative = inhibition, % at 58.2 µM, hits read low; in the data active means activity change below about -30%
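Fluorescence at 525 nm excitation and 598 nm emission measured inhibition of the coupled detection system without aldolase. Compounds (at 57.5 uM final) were preincubated 10 min at room temperature with coupling enzyme reagent before a 20 min substrate/AmpLite Red step.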
Hits are given with their value; – = inactive; ? = inconclusive; · = no result shown; [ ] = dose if it differs, or a comment. Shown are actives, neighbours in structure and some others; about 8% of the full set was active somewhere. Unless noted, the call rests on the fitted dose curve; in most records, active means well fitted curve in the direction sought with a large enough effect; inconclusive means small, poorly fitted or top-dose-only effect, or another doubt; inactive means no such curve, though single readings can be large; an effect the other way counts as inactive or inconclusive.

SMILES	VP16 counter	ELG1 repair inh	RORgamma inh	TSHR antag	FBPA coupling cs
CC(C)c1ccc(N=C(N)N=C(N)N)cc1	–	20.6µM	–	–	–
O=C(NNC(=S)NC(=O)c1ccccc1[N+](=O)[O-])c1ccc(Cl)cc1Cl	–	–	5.6µM	–	–
Cc1ccc(C(=O)Nc2ccc3c(c2)OCCO3)c(C)c1	4.47µM	?	3.16µM	–	–
Cc1cc(Cl)ccc1NC(=S)NC1CCCC1	14.1µM	–	2.24µM	–	–
COc1ccccc1N1CCN(Cc2ccc(O)c3ncccc23)CC1	?	?	0.5µM	–	–
COc1ccc(CNC(=O)c2ccc(CS(=O)(=O)c3ccc(Br)cc3)o2)cc1	–	–	–	–	–
COc1cccc(-c2nnc(NC(=O)CCS(=O)(=O)c3ccc(C)cc3)o2)c1	·	–	·	–	·
CCCCc1nc(NCC2CCCO2)c(C#N)c2c1COC(C)(C)C2 (stereo unspecified)	–	7.3µM	–	–	–
CC1=NN(C(N)=S)C(=O)C1N=Nc1ccc(F)cc1 (stereo unspecified)	1.3µM	?	1µM	–	–
CC(=O)c1c(N2CCN(C)CC2)[nH]c(-c2ccccc2)nc1=S	–	–	10µM	–	·
O=C(Nc1ccccc1F)C1CCN(S(=O)(=O)c2cccc3nonc23)CC1	–	–	–	–	–
COC(=O)c1cnn(-c2ccc(Cl)cc2)c1/C=N/NC(N)=S	?	13µM	–	–	–
O=C(CN1c2ccccc2Sc2ccccc21)NNC(=S)Nc1ccc(Cl)cc1Cl	?	–	13µM	–	–
CC(NC(=O)CN1CCN(C(=O)c2cccs2)CC1)c1ccc(F)cc1F (stereo unspecified)	·	–	·	–	·
CC[C@H]1c2[nH]c3ccccc3c2C[C@@H]2C(=O)N(c3ccc(F)cc3)C(=O)N21	·	8.2µM	·	–	·
COc1ccc(Cl)cc1NC(=S)Nc1ccccc1C	?	–	11.2µM	–	–
CC(=O)c1cc(NC(=O)c2cccc(C(F)(F)F)c2)c(=O)oc1C	7.1µM	–	3.2µM	–	–
C[C@@H]1C[C@H](OC(=O)[C@@H](O)c2ccccc2)CC(C)(C)N1C	–	·	–	·	–
Cc1ccc(C2=Nn3c(COc4ccc(Cl)cc4)nnc3SC2CC(=O)O)cc1 (stereo unspecified)	–	–	–	–	–
Cc1cccc(/C=C/C(=O)c2ccc([N+](=O)[O-])o2)c1	·	?	·	–	·
Cc1ccc(NS(=O)(=O)c2cc(NC(=O)C(C)Oc3ccccc3)ccc2C)c(C)c1 (stereo unspecified)	–	?	–[10 µM]	–	–
COc1ccc(NC(=O)C2CCCN2C(=O)Nc2ccc(OC)cc2)cc1 (stereo unspecified)	–	–	–	–	–
COc1cc(OC)c(C2=NOC(C(=O)N3CCCc4ccccc43)C2)cc1Cl (stereo unspecified)	4.5µM	?	5.6µM	–	–
S=C=Nc1cccc(NC(=S)NCCCCNC(=S)Nc2cccc(N=C=S)c2)c1	–	·	–	·	–
O=C(NCCC(=O)N1CCc2ccccc21)c1ccccc1Cl	–	–	–	–	–
SMILES	VP16 counter	ELG1 repair inh	RORgamma inh	TSHR antag	FBPA coupling cs
Brc1ccc(-c2ccc(/C=N/Nc3nncc(-c4ccccc4)n3)o2)cc1	1.26µM	?	0.891µM	–	–
O=C(Nc1nc2ccccc2[nH]1)c1ccc(OC(F)F)cc1	?	?	5.6µM	–	–
Cc1ccc(S(=O)(=O)NC2=NCN(C(C)C)CN2)cc1	–	–	–	–	–
COC(=O)CC1C(C)(C)C(=O)C2CC3=C(CC[C@]4(C)C3=CC(=O)OC4c3ccoc3)[C@@]1(C)C2=O (stereo partly specified)	–	·	–	·	–
COc1cccc(/C=C2\SC(=S)N(CCCC(=O)N3CCCCC3CCO)C2=O)c1 (stereo unspecified)	2.82µM	?	3.55µM	–	·
CC(=O)c1cccc(NC(=O)COC(=O)c2ccc(S(C)(=O)=O)c([N+](=O)[O-])c2)c1	–	?	?	–	–
